The text below walks through data of PubChem BioAssay.

In assay [1] the test system is Wnt5a (protein binding on small-molecule microarray). In words: Wnt5a binders on small-molecule microarray, primary screen, biophysical, 635/667 nm fluorescence (AID 1142).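 Further: fluorescence read at 667 nm with signal to noise per printed feature.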 The following applies: 635 nm fluorescence, higher = more signal.
A short description of assay [2]: cell viability in Huh7 cells, primary screen, cytotoxicity control for HCV replication inhibitor project, CellTiter-Glo luminescence, basal, 48 h (AID 1143).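 Further: Huh7 hepatoma cells carrying a hepatitis C replication reporter with no stimulus; test concentration not given here.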 The settings on record: Huh7 HCV replicon, higher = more signal, called active from +8 up or from −8 down.
Assay [3] can be described thus: P. aeruginosa biofilm formation inhibitors, primary screen, PAO1 strain, BacTiter-Glo luminescence, LB-PBS (AID 1144). The settings on record: 12 h, higher = more signal.
The nature of assay [4]: CREB reporter modulators without forskolin, primary screen, cell-based, PC12, CRE-LacZ reporter, unstimulated (AID 1145). The settings on record: no forskolin, luminescence, 4.5 h, higher = more signal, called active from +8 up or from −8 down.
A short description of assay [5]: CREB reporter modulators under forskolin, primary screen, cell-based, PC12, CRE-LacZ reporter, forskolin-stimulated (AID 1146).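 Further: PC12 cells with 6xCRE LacZ reporter stimulated by forskolin 10 µM; beta-galactosidase reporter signal reflecting CREB driven transcription.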 The following applies: luminescence, 4.5 h, higher = more signal, called active from +8 up or from −8 down.
Assay [6] concerns the target Streptavidin (Streptomyces avidinii) (UniProt P22629). In words: streptavidin binders on small-molecule microarray, primary screen, artefact control for SMM compound annotation, biophysical, 635/667 nm fluorescence (AID 1147).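 Further: signal reflects streptavidin binding to arrayed compounds as a control protein.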 The settings on record: streptavidin binding, higher = more signal.
Assay [7] can be described thus: small-molecule binders of probe aInhba, primary screen, biochemical, small-molecule microarray, 635/667 nm fluorescence (AID 1148).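 Further: score merges 667nm spot fluorescence with signal-to-noise for antibody binding to printed compounds.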 The following applies: higher = more signal.
Assay [8] has as its target Torsin-1A (Homo sapiens) (UniProt O14656). Briefly: torsin A binders from cell lysate, primary screen, small-molecule microarray, wild-type, 635/667 nm (AID 1149). The following applies: COS7 hTOR1A-WT lysate, 635 nm fluorescence, higher = more signal.
Assay [9] shares this target. In words: small-molecule binders of mutant TOR1A in lysate, primary screen, cell lysate, small-molecule microarray, COS7 lysate, 635/667 nm fluorescence (AID 1150).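 Further: score pools 667 nm emission and signal to noise measuring lysate protein binding.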 The following applies: COS7 hTOR1A mutant lysate, 635 nm fluorescence, higher = more signal.
Assay [10] deals with Sonic hedgehog protein (Shh). In words: small-molecule binders of Shh protein, primary screen, biochemical, small-molecule microarray, 635/667 nm fluorescence (AID 1151).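 Further: Shh protein binding to compounds spotted on small-molecule microarray slides; score combines spot fluorescence intensity with signal-to-noise across triplicate slides.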 The following applies: small-molecule microarray binding, 635 nm fluorescence; higher = more signal.
Assay [11] is described as follows: E. coli DRC41 culture turbidity changes, primary screen, E. coli filamentation inducer project, strain DRC41, OD650, 48 h (AID 1152).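 Further: E. coli MC1000 strain DRC41 lacking acrAB efflux pump and sulA.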 The settings on record: E. coli DRC41 (acrAB sulA), higher = more signal, called active from +8 up or from −8 down.
The nature of assay [12]: small-molecule binders of probe aLefty1, primary screen, biochemical, small-molecule microarray, 635/667 nm fluorescence (AID 1153).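 Further: score merges spot fluorescence with signal-to-noise ratio from the scanned slide images.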 The following applies: higher = more signal.
Assay [13] can be described thus: PSAC antagonists in infected red cells, primary screen, cell-based, P. falciparum Indochina, OD700, 1 h (AID 1154). The settings on record: P. falciparum Indochina infected RBC osmotic lysis, higher = more signal, called active from +8 up or from −8 down.
A short description of assay [14]: PSAC antagonists in infected red cells, primary screen, cell-based, P. falciparum Indochina, OD700, 2 h (AID 1155).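 Further: lysis reports solute entry through the parasite surface anion channel PSAC; channel blockers reduce lysis of infected cells.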 The following applies: P. falciparum Indochina infected erythrocytes, osmotic lysis OD700; higher = more signal, called active from +8 up or from −8 down.
Assay [15] in a line: osmotic lysis modulators in infected erythrocytes, primary screen, PSAC antagonist project, cell-based, P. falciparum Indochina, OD700, 3 h (AID 1156). The following applies: higher = more signal, called active from +8 up or from −8 down.
Assay [16] is described as follows: PSAC antagonists in infected red cells, primary screen, cell-based, P. falciparum Indochina, OD700, 18 h (AID 1157). The settings on record: P. falciparum Indochina infected erythrocytes, osmotic lysis OD700, 18 h; higher = more signal, called active from +8 up or from −8 down.
The nature of assay [17]: modulators of S6 phosphorylation in cells, primary screen, cell-based, A549, cytoblot, luminescence, serum-stimulated (AID 1158).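 Further: serum-stimulated A549 lung adenocarcinoma cells; signal is phosphorylated S6 detected by cytoblot immunostaining with HRP secondary.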 The following applies: A549 phospho-S6 cytoblot, 5 h, higher = more signal.
Assay [18] has as its target NADPH oxidase 2 (Homo sapiens) (UniProt P04839). In words: NOX2-dependent H2O2 signal modulators, primary screen, NOX inhibitor project, cell-based, HEK293-NOX2, PMA-stimulated, Amplex Red fluorescence (AID 1159). Further: test concentration not given here. The settings on record: 45 min, higher = more signal, called active from +8 up or from −8 down.
The target in assay [19] is NADPH oxidase 4 (Homo sapiens) (UniProt Q9NPH5). In words: NOX4-dependent H2O2 signal modulators, primary screen, NOX inhibitor project, cell-based, HEK293-NOX4, tetracycline-induced, Amplex Red fluorescence (AID 1160). The settings on record: 45 min, higher = more signal, called active from +8 up or from −8 down.
Assay [20] has as its target NADPH oxidase 5 (Homo sapiens) (UniProt Q96PH1). In words: NOX5-dependent H2O2 signal modulators, primary screen, NOX inhibitor project, cell-based, HEK293-NOX5, Amplex Red fluorescence (AID 1161). The following applies: HEK293-NOX5, ionomycin, 45 min, higher = more signal.

Structures are written as SMILES. Calls of active or inactive are those of the source. Unless noted, how the calls were made is not given here.

NADPH oxidase 5 (Homo sapiens), sequence (Q96PH1 whole entry, looked up): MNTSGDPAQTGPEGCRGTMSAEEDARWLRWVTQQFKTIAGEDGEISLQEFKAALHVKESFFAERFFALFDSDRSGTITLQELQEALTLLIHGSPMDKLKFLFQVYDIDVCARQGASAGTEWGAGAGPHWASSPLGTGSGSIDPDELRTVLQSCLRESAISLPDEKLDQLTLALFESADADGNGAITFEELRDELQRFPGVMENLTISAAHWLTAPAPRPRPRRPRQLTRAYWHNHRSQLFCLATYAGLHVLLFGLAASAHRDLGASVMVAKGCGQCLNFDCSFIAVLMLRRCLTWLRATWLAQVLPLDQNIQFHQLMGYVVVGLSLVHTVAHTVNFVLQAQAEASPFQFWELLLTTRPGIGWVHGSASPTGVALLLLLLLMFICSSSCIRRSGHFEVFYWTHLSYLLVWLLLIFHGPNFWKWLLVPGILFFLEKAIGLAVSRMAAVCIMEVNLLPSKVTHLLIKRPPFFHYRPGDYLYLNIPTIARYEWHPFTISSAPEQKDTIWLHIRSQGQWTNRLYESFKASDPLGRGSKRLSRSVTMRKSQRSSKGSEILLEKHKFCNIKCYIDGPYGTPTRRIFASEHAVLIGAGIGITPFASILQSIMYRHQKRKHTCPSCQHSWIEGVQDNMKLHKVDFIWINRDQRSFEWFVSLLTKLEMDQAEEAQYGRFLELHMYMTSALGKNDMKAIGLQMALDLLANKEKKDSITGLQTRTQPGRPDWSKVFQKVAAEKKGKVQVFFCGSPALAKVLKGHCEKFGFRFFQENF
Streptavidin (Streptomyces avidinii), sequence (P22629 whole entry, looked up): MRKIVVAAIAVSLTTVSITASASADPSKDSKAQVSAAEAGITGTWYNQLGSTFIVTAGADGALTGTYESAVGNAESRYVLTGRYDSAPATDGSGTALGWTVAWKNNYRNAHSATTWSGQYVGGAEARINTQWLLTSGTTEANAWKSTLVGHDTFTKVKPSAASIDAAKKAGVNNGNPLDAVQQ
NADPH oxidase 2 (Homo sapiens), sequence (P04839 whole entry, looked up): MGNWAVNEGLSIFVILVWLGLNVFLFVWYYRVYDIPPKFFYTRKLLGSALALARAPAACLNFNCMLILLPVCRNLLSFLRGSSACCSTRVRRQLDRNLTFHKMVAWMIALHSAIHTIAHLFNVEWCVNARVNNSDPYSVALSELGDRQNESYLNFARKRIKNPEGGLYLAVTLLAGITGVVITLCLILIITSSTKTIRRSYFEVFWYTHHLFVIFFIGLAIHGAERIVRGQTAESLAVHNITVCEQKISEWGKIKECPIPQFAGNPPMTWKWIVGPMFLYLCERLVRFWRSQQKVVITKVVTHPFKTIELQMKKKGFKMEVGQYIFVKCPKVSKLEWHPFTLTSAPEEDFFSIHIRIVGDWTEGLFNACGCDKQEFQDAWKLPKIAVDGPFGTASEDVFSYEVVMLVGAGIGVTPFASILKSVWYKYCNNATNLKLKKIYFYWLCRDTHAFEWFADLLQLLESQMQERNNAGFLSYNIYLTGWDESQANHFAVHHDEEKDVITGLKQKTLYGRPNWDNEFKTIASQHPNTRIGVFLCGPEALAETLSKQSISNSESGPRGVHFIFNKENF
NADPH oxidase 4 (Homo sapiens), sequence (Q9NPH5 whole entry, looked up): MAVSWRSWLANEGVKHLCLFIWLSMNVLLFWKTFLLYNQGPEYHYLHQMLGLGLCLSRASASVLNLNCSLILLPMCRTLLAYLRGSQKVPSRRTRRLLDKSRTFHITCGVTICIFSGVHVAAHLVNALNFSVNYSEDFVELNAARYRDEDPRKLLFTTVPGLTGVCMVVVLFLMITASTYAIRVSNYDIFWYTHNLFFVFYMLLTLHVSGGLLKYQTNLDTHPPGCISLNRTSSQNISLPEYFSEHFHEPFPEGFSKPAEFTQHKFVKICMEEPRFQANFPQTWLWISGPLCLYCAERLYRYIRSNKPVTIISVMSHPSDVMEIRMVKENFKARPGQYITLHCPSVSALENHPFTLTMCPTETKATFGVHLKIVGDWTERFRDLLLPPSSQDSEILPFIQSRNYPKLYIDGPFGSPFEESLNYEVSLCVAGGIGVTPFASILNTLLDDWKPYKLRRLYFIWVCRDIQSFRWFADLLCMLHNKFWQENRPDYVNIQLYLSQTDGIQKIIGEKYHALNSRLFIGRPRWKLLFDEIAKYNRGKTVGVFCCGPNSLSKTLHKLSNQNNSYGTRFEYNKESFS
Torsin-1A (Homo sapiens), sequence (O14656 whole entry, looked up): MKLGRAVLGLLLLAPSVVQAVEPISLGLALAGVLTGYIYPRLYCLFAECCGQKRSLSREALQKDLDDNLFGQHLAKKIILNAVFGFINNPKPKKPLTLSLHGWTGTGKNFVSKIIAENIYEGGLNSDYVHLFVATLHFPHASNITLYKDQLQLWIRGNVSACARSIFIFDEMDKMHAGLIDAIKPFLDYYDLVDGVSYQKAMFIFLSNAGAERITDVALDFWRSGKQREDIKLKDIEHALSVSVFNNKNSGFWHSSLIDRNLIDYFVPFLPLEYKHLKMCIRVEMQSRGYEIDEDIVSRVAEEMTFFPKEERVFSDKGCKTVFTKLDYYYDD

Turning to `CC(C)(C)OC(=O)CC[C@@]1(C(=O)NCC(O)CO)N=C(c2ccc(OCCCO)cc2)O[C@@H]1c1ccccc1CN=[N+]=[N-]` (stereo not given in full), the composite z-score in assay [1] is 0.167; in assay [6], 1.14; in [7], -0.0021; with Torsin-1A (Homo sapiens) [8], 1.48; with Torsin-1A (Homo sapiens) [9] it was 0.654; in assay [10] it was -0.157. The composite z-score in assay [12] was determined as 0.258. Besides, the z-score was 0.0366 (inactive) in assay [2]; -0.719 (inactive) in assay [3]; 1.98 (inactive) in [4]; -0.424 (inactive) in assay [5]; 0.399 (inactive) in assay [11]; 25.3 (active) in assay [13]. Moreover, the z-score in assay [14] was 5.67 (inactive); in assay [15], 0.814 (inactive); in assay [16] it was 0.936 (inactive); in assay [17], 0.906; in assay [18], 1.18 (inactive); in assay [19], 0.87 (inactive). Further, in [20], the z-score was 0.416.
For the compound `CC1CC/C=C\[C@H]2OC34C=CCN(c5ccc(Cl)cc5)C(=O)[C@H]3N(C(C)CO)C(=O)[C@]4(C)C2C(=O)O1` (stereo not given in full), the composite z-score in assay [1] was -0.304; in assay [6], -0.367; in [7] it was -0.401; with Torsin-1A (Homo sapiens) [8] it was -0.979; with Torsin-1A (Homo sapiens) [9], -1.5; in [10], -0.374. Moreover, the composite z-score in [12] is -0.284. The z-score in assay [2] is 0.0276 (inactive); in assay [3] it was 0.2 (inactive); in assay [4], -0.0859 (inactive); in assay [5], 0.325 (inactive); in [11], 0.346 (inactive); in [13], 0.685 (inactive). Besides, the z-score in assay [14] is 0.67 (inactive); in assay [15], 0.335 (inactive); in assay [16], 0.281 (inactive); in assay [17], 0.116; in [18], 0.889 (inactive); in assay [19], -0.383 (inactive). Besides, the z-score in assay [20] is 1.17.
Take `COCCOC(=O)N1C(=O)[C@@]2(c3ccccc31)[C@H](C(=O)NC[C@H](O)c1ccccc1)[C@H]1C(=O)O[C@H](c3ccccc3)[C@H](c3ccccc3)N1[C@@H]2c1ccc(O)cc1`: the composite z-score in [1] worked out at 0.852; in [6], 1.09; in [7] it was 0.106; in the assay with Torsin-1A (Homo sapiens) [8], 0.877; with Torsin-1A (Homo sapiens) [9] it was 0.383; in assay [10], 1.74. Besides, the composite z-score in [12] is -0.671. Besides, the z-score was -1.98 (inactive) in assay [2]; -0.193 (inactive) in [3]; 0.155 (inactive) in assay [4]; 2.34 (inactive) in [5]; 0.503 (inactive) in [11]; 1.89 (inactive) in assay [13]. Besides, the z-score in [14] was 0.74 (inactive); in assay [15] it was -0.0724 (inactive); in [16], 0.786 (inactive); in [17], 0.315; in assay [18], 1.22 (inactive); in assay [19] it was 0.4 (inactive). Further, the z-score in [20] was 0.855.
In the case of `C=CCC(OC(C)=O)[C@@H]1[C@@H](N(Cc2ccc(-c3cccc(C(F)(F)F)c3)o2)C(=O)Cc2ccc(OC)cc2)c2cc(OCCCO)ccc2N1C(=O)c1ccc(-c2ccccc2)cc1` (stereo not given in full), the composite z-score was 0.0179 in assay [1]; 1.31 in [6]; 0.153 in [7]; -0.368 with Torsin-1A (Homo sapiens) [8]; -0.38 with Torsin-1A (Homo sapiens) [9]; 0.439 in assay [10]. The compound also displayed a composite z-score in assay [12] of 0.235. The z-score in assay [2] was -1.28 (inactive); in [3], 0.198 (inactive); in assay [4], 1.15 (inactive); in assay [5] it was 0.393 (inactive); in assay [11] it was -1.12 (inactive); in assay [13], 0.922 (inactive). Further, the z-score in assay [14] is -0.393 (inactive); in [15], 1.81 (inactive); in assay [16], 0.0651 (inactive); in [17] it was -0.199; in assay [18], -1.2 (inactive); in [19], -1.15 (inactive). The z-score in [20] is -1.35.
